L3MBTL1 inh – inhibitors of human L3MBTL1 | AlphaScreen L3MBTL1–H3K9me1 peptide binding | Potency, µM (titrated, usually from 57.1 µM), for the others: top-dose activity, negative = inhibition, actives largely listed as inhibitors | 230,000 compounds, 0.66% hits; note: % is set by controls: 0 for no effect and ±100 for the full control effect; nearly all actives have a fitted effect of over 60% in size
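AlphaScreen assay: L3MBTL1 (50 nM final) was preincubated 30 min at room temperature with biotinylated H3(1-15)K9me1 peptide (75 nM final), then 30 min with library compounds; streptavidin donor and nickel chelate acceptor beads (10 ug/mL final) added, 30 min dark.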
G9a inh – blocks human histone lysine methyltransferase G9a; G9a H3K9 monomethylation, AlphaScreen, 2 h; Q96KQ7; 350,000 compounds, 8.8% hits; Potency, µM (highest dose often 102 µM), without a hit: at the top dose activity, negative = inhibition, actives largely listed as inhibitors; note: % is set by controls: 0 for no effect and ±100 for the full control effect; nearly all actives have a fitted effect of over 75% in size
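AlphaScreen read-out: biotin-H3K9 peptide (500 nM) methylation by 20 nM enzyme with 20 uM SAM, 2 h at room temperature after 15 min compound preincubation; anti-monomethyl H3K9 antibody plus donor/acceptor beads, 10 min dark.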
JMJD2A Tudor – inhibitors of human JMJD2A Tudor domain. O75164. AlphaScreen JMJD2A-Tudor / H3K4me3 peptide binding. Potency, µM (series often up to 114 µM), inactives show top-dose activity change, negative = inhibition, most hits filed as inhibitors. 390,000 compounds, 4.4% hits. AID 504339; note: % is set by controls: 0 for no effect and ±100 for the full control effect; nearly all actives have a fitted effect of over 50% in size
BAZ2B inh – blocks human BAZ2B; AlphaScreen BAZ2B-H3K14Ac peptide displacement; Potency, µM (top dose mostly 114 µM), for inactives: top-dose activity change, negative = inhibition, usual class: inhibitors; 360,000 compounds, 4.4% hits; note: % is set by controls: 0 for no effect and ±100 for the full control effect; nearly all actives have a fitted effect of over 60% in size
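Compounds, titrated to a top concentration of 110 uM, were incubated 30 min at room temperature with preformed BAZ2B/acetyl-K14 H3 peptide complex (50 nM each). Proximity signal was measured by AlphaScreen after 20 min with beads.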
HP1b chromo inh – inhibitors of HP1-beta chromodomain binding to methylated histone tails; P83916; AlphaScreen HP1-beta / biotin-H3K9me3 peptide binding; Potency, µM (doses to about 114 µM), for inactives: at the top dose activity change, negative = inhibition, hits mostly inhibitors; 390,000 compounds, 0.56% hits; AID 540317; note: nearly all actives have a fitted effect of over 70% in size
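Compound inhibition of the preformed complex between 50 nM HP1-beta and 50 nM biotinylated H3K9me3 peptide was read by AlphaScreen. Buffer was PBS pH 7.4 with 0.01% Tween-20. Incubations ran 30 min at room temperature, with 10 ug/mL donor/acceptor beads.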
Sfp PPTase inh – Sfp phosphopantetheinyl transferase inhibition; Q9F4F7; Biochemical Sfp PPTase activity, qHTS; Potency, µM, for the others: largest response in the series, negative = inhibition, usual class: inhibitors; 310,000 compounds, 3.5% hits;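 note: the enzyme is Sfp with the accession as filed and its product quenches rhodamine fluorescence; 0% = enzyme reaction without inhibitor and -100% = no enzyme wells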
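Sfp 15 nM + cpd, 15 min RT; start w/ rhodamine-CoA 5 uM, BHQ-2-YbbR 12.5 uM (final); 50 mM Hepes pH 7.6, 10 mM MgCl2, 0.01% NP-40, 0.01% BSA; read 525/598 nm at 0 and 30 min.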
Starred values were filed as active, the others as inactive; ? = inconclusive; · = no result given; [ ] = another dose, or the depositor's remark. This is a sample that favours compounds with a hit; in the whole collection about 12% have one here. Calls come from the whole dose curve; as a rule, active = well fitted curve in the direction sought with a large enough effect; inconclusive = small, poorly fitted or top-dose-only effect, or another doubt; inactive = no such curve, though single readings can be large; an effect the other way counts as inactive or inconclusive. Potency is the fitted concentration of half-maximal effect.

SMILES	L3MBTL1 inh	G9a inh	JMJD2A Tudor	BAZ2B inh	HP1b chromo inh	Sfp PPTase inh
C=CCNC(=O)C1CC(=O)N(c2ccc(OCC(=O)Nc3ccc(Cl)cc3)cc2)C1 (stereo not drawn)	·	11%	71µM*	3%	9%	8%
CC1CCN(CCOCCOc2ccccc2-c2ccccc2)CC1	0%	28µM*	3.2µM*	?	?	-14%
CC(=O)C1=C(O)C(=O)N(c2ccc(O)cc2)C1c1ccccc1F (stereo not drawn)	·	79µM*	-20%	2%	8%	13%
COc1ccc(C(=O)NCc2ccco2)cc1S(=O)(=O)NC1CC1	-5%	10%[2.33 µM]	-10%	2%	41%	·
COc1cc(-c2nc(SCC(=O)Nc3ccc4c(c3)OCO4)c(-c3ccccc3)[nH]2)cc(OC)c1OC	·	11µM*	?	?	?	·
COc1cc2[nH]c(=S)nc(NCc3ccc(C)cc3)c2cc1OC	·	-15%	-7%	3%	60%	-10%
COc1ccc(Nc2ncnc3onc(C)c23)cc1Cl	·	-5%[59 µM]	-15%	10%[57.1 µM]	-4%	·
COc1ccc(CNC(=O)CCCc2nnc3n(CCC(C)C)c(=O)c4sccc4n23)cc1	·	10%[59 µM]	-13%	-22%	68%	·
NC(=O)CC[C@@H]1NC(=O)[C@H](CO)NC(=O)c2cc([N+](=O)[O-])cc(I)c2OCC[C@@H](C(N)=O)NC1=O	5%	45µM*	-29%	-5%	17%	17%
CCn1ccc2cc(S(=O)(=O)N3CCC(C(=O)NCc4ccc(OC)cc4)CC3)ccc21	·	2%[59 µM]	-19%	-6%	12%[57 µM]	·
CC(=O)Nc1ccc(SCCN2CCN(CC(C)C)CCC2=O)cc1	·	·	-10%	·	38%	45µM*
CC1=CC(=O)c2ccccc2C1=O	-18%	8.9µM*	10%	?	33%	?
Cc1cc(C)cc(NC(=O)c2cccc(NC(=O)c3ccco3)c2)c1	·	·	-27%	·	42%	·
COc1cc(-c2cc(OC)c3c(C)oc(C)c3c(=O)c2)ccc1OC(=O)c1ccccc1F	·	?	-30%	-23%	39%	·
Cn1c(Cc2cccc3ccccc23)nnc1SCC(=O)N1CCN(c2ccccc2)CC1	-12%	?	79µM*	?	-7%	-8%
NC(N)=Nc1ccc(C=C2C=Cc3ccccc32)cc1	·	·	?	·	-25%	·
COc1ccccc1CNS(=O)(=O)c1cc(CN2C(=O)c3cccnc3C2=O)ccc1OC	·	-5%	28%	56µM*	44%	4%
CCCC1CC(C)(/C(C)=N\NC(N)=S)OC1=O (stereo not drawn)	11%	14%[0.501 µM]	-1%	5%	44%	-26%
O=C1C=CC2(OCCCO2)C(Br)=C1CO	·	·	·	·	·	-2%
COc1cc(C2C(=O)N(C3CCCCC3)CC(=O)N2C2CCCCC2)ccc1OC(C)C (stereo not drawn)	·	-2%[59 µM]	-17%	4%	-9%	·
COc1ccc(S(=O)(=O)N2CCOCC2)cc1NC(=O)Cc1ccccc1Cl	3%	15%[59 µM]	11%	2%	35%	-1%
O=C1NCC2=C1C(c1ccc(Br)cc1)Nc1ccccc1N2 (stereo not drawn)	-5%	45µM*	-31%	-3%	17%	-1%
CC1CC(=O)Nc2ccccc2N1S(=O)(=O)c1ccccc1 (stereo not drawn)	1%	-23%[59 µM]	18µM*	37%	-3%	-17%
C[C@H]1CC[C@H]2C(=O)N3[C@H](c4ccccc4Br)[C@@H](C)CC[C@H]3C(=O)N2[C@@H]1c1ccccc1Br	-13%	50µM*	·	-38%	·	6%
Cc1ccc(S(=O)(=O)Nn2c(C)nnc2-n2nc(C)cc2C)cc1	-1%	-42%[59 µM]	50µM*	71µM*	5%	-16%
